This is one part of a sample in which hits are shown more often than they occur.
Dicer processing: inhibitors of Dicer pre-microRNA processing, primary screen, biochemical, cat-ELCCA, chemiluminescence | Endoribonuclease Dicer (Homo sapiens), Q9UPY3 | cat-ELCCA pre-miR-21 Dicer processing; active compounds read high | z-score at 25 µM | 47,000 compounds, 6% hits | AID 1347074, 2019; in the data active = z-score above about 3, passing the limit was not always enough;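 note: plate controls were vehicle for no effect and no enzyme for full effect; higher signal means more uncleaved substrate so more Dicer inhibition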
Numbers without * were called inactive.

What do the screens show for `CC(C)(C)C1CCc2oc3ccc(NS(=O)(=O)c4ccc(C(=O)O)cc4)cc3c2C1` (stereo not drawn)?
Dicer processing: 4.2*

How did Cc1c(Cc2c(F)cccc2Cl)c(=O)oc2cc(OC(=O)c3ccco3)ccc12 do in these assays?
Dicer processing: 0.42

How did CCCCC(=O)N(c1ccc2oc(=O)sc2c1)S(=O)(=O)c1ccc(OCC)cc1 do in these assays?
Dicer processing: 0.55

Results for Cc1nn(C)c2sc(C(=O)Nc3ccc4nccnc4c3)cc12 ?
Dicer processing: 2.2

How did CCNC(=O)C(=O)NCC1CCCO1 (stereo not drawn) do in these assays?
Dicer processing: 2

Results for O=C(Nc1ccc(F)cc1)N1CCN(c2ccccc2F)CC1 ?
Dicer processing: 0.41

How did NC(=O)C1CCN(C(=S)NC2CC3C=CC2C3)CC1 (stereo not drawn) do in these assays?
Dicer processing: -0.16

How did c1ccc2c(OCc3nc4ccccc4[nH]3)cccc2c1 do in these assays?
Dicer processing: 0.35

Results for COc1cccc(OC)c1NC(=O)NC(=O)c1c(OC)c(Br)cc([N+](=O)[O-])c1OC ?
Dicer processing: 8.8

Results for CCOc1cccc(=O)c2c(C)n(-c3ccc(C(=O)O)cc3)c(C)c12 ?
Dicer processing: 10*

How did CCOC(=O)c1c(NC(=S)N2CCCc3ccccc32)sc2c1CCN(C(=O)OCC)C2 do in these assays?
Dicer processing: -2.6

Results for Cc1ccc(Cn2c(-c3nonc3N)nc3ccccc32)cc1 ?
Dicer processing: -0.74

Results for COc1ccc(S(=O)(=O)NCCO)cc1C(=O)O ?
Dicer processing: 1.9

How did COc1cc2c(cc1OC)CN(C(=O)CSc1nnc3ccc4ccccc4n13)CC2 do in these assays?
Dicer processing: -0.54

How did CC(=O)OCC(=O)c1ccc(C(F)(F)F)cc1 do in these assays?
Dicer processing: 1.2

Results for O=C(Oc1ccnc2cc(Cl)ccc12)N1CCCCC1 ?
Dicer processing: 2.2

What do the screens show for `Cc1csc2c(=O)n(CCN3CCSCC3)c(=O)[nH]c12`?
Dicer processing: 5.9*

Results for COCCN1C(=O)C(=O)/C(=C(\O)c2ccc(OC)c(C)c2)C12C(=O)N(C)c1ccccc12 (stereo not drawn) ?
Dicer processing: 3.2*

Results for COC(=O)Cc1nc(Nc2ccccc2)sc1C ?
Dicer processing: -0.11

How did C=C(C)Cn1c(SCCC)nc2sc3c(c2c1=O)CC(C)(C)OC3 do in these assays?
Dicer processing: 4.3

Results for Cc1cc(C)nc(NCc2ccco2)n1 ?
Dicer processing: -0.31

How did Cc1ccc(C(=O)CC2(O)C(=O)N(CCc3ccccc3)c3ccc(Br)cc32)s1 (stereo not drawn) do in these assays?
Dicer processing: 4.9*

How did O=C1CS/C(=N/N=C/c2ccn[nH]2)N1 do in these assays?
Dicer processing: -0.26

What do the screens show for `CC(=O)C(Sc1nnc(C(F)(F)F)n1C)C(C)=O`?
Dicer processing: -0.13

How did CN1CCN(CC(=O)N2c3ccccc3C=Cc3ccccc32)CC1 do in these assays?
Dicer processing: 7*

How did CC1CCN(C(=O)C(C(=O)c2ccc(Br)cc2)n2ccccc2=O)CC1 (stereo not drawn) do in these assays?
Dicer processing: -0.31

What do the screens show for `CN1c2ccccc2C(=O)/C(=N\Nc2cc(C(F)(F)F)cc(C(F)(F)F)c2)S1(=O)=O`?
Dicer processing: -0.2

What do the screens show for `COC(=O)C1=C(C)NC2=C(C(=O)c3ccccc32)C1c1ccc(O)cc1` (stereo not drawn)?
Dicer processing: 1.6

Results for CC1(C)CC(=O)C2=C(C1)Nc1ccccc1NC2c1ccccc1F (stereo not drawn) ?
Dicer processing: -0.61

What do the screens show for `O=C1NC(c2ccc(Cl)cc2)Nc2ccccc21` (stereo not drawn)?
Dicer processing: -0.49

Results for CCOC(=O)c1c(C)oc(-c2ccc(C)cc2)c1S(=O)(=O)Nc1cccc(C(F)(F)F)c1 ?
Dicer processing: 0.35

What do the screens show for `C=CCn1cnnc1C(CCC(C)C)CC(C)(C)O` (stereo not drawn)?
Dicer processing: 3.8*

Results for Cc1ccc(CSC2=NCC(C)N2)cc1 (stereo not drawn) ?
Dicer processing: 3.2*

What do the screens show for `Cc1ccc(/C(N)=N/OC(=O)C(C)c2ccc(CC(C)C)cc2)cc1` (stereo not drawn)?
Dicer processing: -1.9

What do the screens show for `Cc1ccc(NC(=S)Nc2ccccc2C)c(C)c1`?
Dicer processing: 2.5

Results for CC(C)C(=O)N(c1ccc2oc(=O)sc2c1)S(=O)(=O)c1ccccc1 ?
Dicer processing: 2.6

What do the screens show for `CCCCCCCC/C=C\CCCCCCCC(=O)NCCc1ccc(O)c(O)c1`?
Dicer processing: 1.1

Results for Nc1ccc2nc(SCc3ccc(F)cc3)sc2c1 ?
Dicer processing: -1.9

How did COc1ccc(NC(=O)c2cccc3c2-c2ccc(I)cc2C3)cc1 do in these assays?
Dicer processing: -0.13

What do the screens show for `COc1ccc(Nc2n[nH]c3c2CCc2ccccc2-3)cc1`?
Dicer processing: 2.3

How did O=c1c([N+](=O)[O-])c[nH]n(-c2ccccc2)c1=O do in these assays?
Dicer processing: 4.4*

How did N#CC1=C(C(N)=O)N=C(c2ccccc2)C(c2ccccc2)N1 (stereo not drawn) do in these assays?
Dicer processing: 0.55

How did Oc1ccccc1/C=N/NC(=S)Nc1cccc(Cl)c1 do in these assays?
Dicer processing: 13*

What do the screens show for `CCOC(=O)C(NC(=O)CC)(Nc1ccccc1C)C(F)(F)F` (stereo not drawn)?
Dicer processing: -1.8

How did COC(=O)c1ccc(C2C(C(=O)OCc3ccc(OC)cc3)=C(C)NC3=C2C(=O)CC(C)(C)C3)cc1 (stereo not drawn) do in these assays?
Dicer processing: 0.18

What do the screens show for `O=C(CC(Sc1ccc(Cl)cc1)c1ccc(Cl)cc1)c1ccccc1` (stereo not drawn)?
Dicer processing: -3.5

Results for CCCSc1sc(C(=O)OC)c2c1C(=O)CC(C)(C)C2 ?
Dicer processing: -0.81

What do the screens show for `Oc1ccccc1/C=N/Nc1nnc2c(n1)[nH]c1ccccc12`?
Dicer processing: 3.4*

What do the screens show for `Nc1ccccc1CC(c1c[nH]c2ccccc12)c1c[nH]c2ccccc12`?
Dicer processing: 4.8*

How did N#Cc1c(-c2cccs2)cc(-c2ccc([N+](=O)[O-])cc2)nc1OCC(=O)c1ccccc1 do in these assays?
Dicer processing: -0.3

Results for O=C1OC(c2ccccc2)=N/C1=C/c1ccc(Cl)cc1 ?
Dicer processing: -1.2

What do the screens show for `O=c1[nH]c2ccccc2c2oc(-c3ccccc3)nc12`?
Dicer processing: -1.2

What do the screens show for `Clc1ccc(-c2nc(-c3ccncc3)no2)cc1`?
Dicer processing: 1.7

What do the screens show for `COc1ccccc1C(=O)Oc1ccc2c(=O)c(Oc3ccccc3Br)coc2c1`?
Dicer processing: 2.2

How did Cc1cccn2c(=O)c(NC(=O)c3ccc(Cl)cc3)cnc12 do in these assays?
Dicer processing: 0.05

What do the screens show for `CCOC(=O)Oc1ccc2c(=O)c(Oc3cc(C)cc(C)c3)coc2c1`?
Dicer processing: 0.12

What do the screens show for `O=S(=O)(CS(=O)(=O)NCCc1ccc(Cl)cc1)NCCc1ccc(Cl)cc1`?
Dicer processing: 0.29

Results for Cc1cccc(C)c1N1C(=O)CSCC1=O ?
Dicer processing: -2.4

How did O=[N+]([O-])c1ccc2nc(-c3ccccc3)c(-c3ccccc3)nc2c1 do in these assays?
Dicer processing: -2.8

What do the screens show for `Cc1ccc(CNC(=S)N(C)C)cc1`?
Dicer processing: -0.69

Compound activity from PubChem BioAssay.
